The values below come from PubChem BioAssay (Tox21).

Assay [1] can be described thus: qHTS assay to identify small molecule antagonists of the glucocorticoid receptor (GR) signaling pathway - cell viability counter screen (AID 720693). Further: nearly all actives have a fitted effect of over 55% in size. Background: qHTS replaces the single test concentration by a dilution series.
Assay [2] can be described thus: qHTS assay for identifying genotoxic compounds that show differential cytotoxicity against isogenic chicken DT40 cell lines with known DNA damage response pathways - wild type cell line (AID 743012). Further: nearly all actives have a fitted effect of over 60% in size. Further: potency means the concentration at half of the fitted maximal effect. In short, it runs like this: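 Wild-type DT40 cells (300/well) exposed to compounds for 40 hours at 37 C/5% CO2. Viability read by CellTiter-Glo luminescence after 30 min at room temperature.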

The nature of assay [3]: qHTS assay to identify small molecule antagonists of the androgen receptor (AR) signaling pathway - cell viability counter screen (AID 743033; further: nearly all actives have a fitted effect of over 45% in size; further: potency means the concentration at half of the fitted maximal effect).
Assay [4] can be described thus: qHTS assay for identifying genotoxic compounds that show differential cytotoxicity against isogenic chicken DT40 cell lines with known DNA damage response pathways - Rev3 mutant cell line (AID 743014). Further: nearly all actives have a fitted effect of over 55% in size. Further: potency means the concentration at half of the fitted maximal effect.
A short description of assay [5]: qHTS assay to identify small molecule antagonists of the androgen receptor (AR) signaling pathway using the MDA cell line - cell viability counter screen (AID 743041; further: nearly all actives have a fitted effect of over 45% in size). In short, it runs like this: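 MDA-kb2 AR-luc human breast carcinoma cells (MMTV-luciferase, AR/GR responsive) were treated with compounds plus R1881 agonist for 16 h at 37 °C. Viability was read as CellTiter-Fluor fluorescence in the same wells as the reporter assay.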

Assay [6] is described as follows: qHTS assay for identifying genotoxic compounds that show differential cytotoxicity against isogenic chicken DT40 cell lines with known DNA damage response pathways - Rad54/Ku70 mutant cell line (AID 743015). Further: nearly all actives have a fitted effect of over 60% in size. Further: potency means the concentration at half of the fitted maximal effect.
Assay [7] concerns the target Androgen receptor (Homo sapiens) (UniProt P10275). The experiment in a line: qHTS assay to identify small molecule antagonists of the androgen receptor (AR) signaling pathway (AID 743035; active means well fitted inhibition curve with a large enough effect in the signal ratio in the repeat runs, not every such curve was filed as active; the % refers to the signal ratio). In short, it runs like this: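 HEK293 cells stably carrying UAS-beta-lactamase reporter, 2,000/well, given compounds plus R1881 agonist and incubated 16 h at 37C. LiveBLAzer B/G FRET substrate then added for 2 h at room temperature before fluorescence reading.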

Assay [8] has the same target. As to the kind of experiment: qHTS assay to identify small molecule agonists of the androgen receptor (AR) signaling pathway (AID 743036; active means well fitted activation curve with a large enough effect in the signal ratio in the repeat runs, with a control signal flat, not every such curve was filed as active; the % refers to the signal ratio). In short, it runs like this: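 Cell-based FRET reporter assay: HEK293 line with a UAS-beta-lactamase construct, compounds added in DMSO, 16 h exposure at 37C, then 2 h substrate step at room temperature and fluorescence intensity read.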

For assay [9] the target is unchanged. As to the kind of experiment: qHTS assay to identify small molecule agonists of the androgen receptor (AR) signaling pathway using the MDA cell line (AID 743040; further: nearly all actives have a fitted effect of over 20% in size). In short, it runs like this:
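MDA-kb2 breast carcinoma cells stably carrying an MMTV-driven luciferase reporter (AR- and GR-responsive) were seeded and held 5 h at 37C, 0% CO2, then exposed to compounds in DMSO for 16 h. Luminescence was read 30 min after ONE-Glo addition.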

The target is the same in assay [10]. As to the kind of experiment: qHTS assay to identify small molecule antagonists of the androgen receptor (AR) signaling pathway using the MDA cell line (AID 743042; further: nearly all actives have a fitted effect of over 55% in size). Put shortly: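 MDA-kb2 cells (human breast carcinoma, stably carrying an MMTV-luciferase reporter responsive to AR and GR) were plated at 3,000 cells/well and preincubated 5 hr at 37C, then given compound plus R1881 agonist for 16 h. ONE-Glo luminescence was read.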

The structures appear in SMILES notation. Values joined by “and” are separate entries in the source; they are usually repeats but may differ in a detail not shown here. Equal entries are not always repeated. Inconclusive results are not listed. The source holds several records for some structures; these can differ, active in one and inactive in another. Active and inactive are the calls of the source. Unless noted, the call rests on the fitted dose curve; in most records, active means well fitted curve in the direction sought with a large enough effect in the repeat runs; inconclusive means weak or mixed curves; inactive means no such curve, though single readings can be large; an effect the other way counts as inactive or inconclusive.
On the % scale 0 is the no-effect control and ±100 the full control effect.

Sequence of Androgen receptor (Homo sapiens) (P10275 whole entry, looked up): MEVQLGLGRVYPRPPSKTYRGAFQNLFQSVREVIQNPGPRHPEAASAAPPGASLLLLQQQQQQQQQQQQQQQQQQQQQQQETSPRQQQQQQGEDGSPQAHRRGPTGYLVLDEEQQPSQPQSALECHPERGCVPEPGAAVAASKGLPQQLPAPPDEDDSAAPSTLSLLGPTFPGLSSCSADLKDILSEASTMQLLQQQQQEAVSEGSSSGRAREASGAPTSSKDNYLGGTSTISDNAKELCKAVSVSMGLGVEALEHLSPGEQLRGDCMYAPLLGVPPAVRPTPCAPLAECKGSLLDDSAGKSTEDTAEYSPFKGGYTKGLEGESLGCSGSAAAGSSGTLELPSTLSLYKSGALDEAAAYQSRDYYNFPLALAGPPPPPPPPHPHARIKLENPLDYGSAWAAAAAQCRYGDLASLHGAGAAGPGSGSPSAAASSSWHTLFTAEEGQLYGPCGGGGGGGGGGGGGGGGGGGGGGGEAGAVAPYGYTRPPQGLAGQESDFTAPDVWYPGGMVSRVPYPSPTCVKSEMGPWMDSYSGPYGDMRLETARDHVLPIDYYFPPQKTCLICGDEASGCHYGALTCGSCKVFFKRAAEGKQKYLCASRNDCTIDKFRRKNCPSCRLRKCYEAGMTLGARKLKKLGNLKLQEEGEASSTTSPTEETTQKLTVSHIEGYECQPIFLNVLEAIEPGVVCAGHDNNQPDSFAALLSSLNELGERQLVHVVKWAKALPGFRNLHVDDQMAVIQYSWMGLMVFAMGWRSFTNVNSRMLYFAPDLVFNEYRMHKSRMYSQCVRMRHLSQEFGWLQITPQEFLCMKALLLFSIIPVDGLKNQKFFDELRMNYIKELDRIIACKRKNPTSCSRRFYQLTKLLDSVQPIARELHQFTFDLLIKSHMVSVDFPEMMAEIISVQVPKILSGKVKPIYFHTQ

On to `Cc1[nH]c(=O)c(C#N)cc1-c1ccc2nccn2c1`, for which the outcome in [1] was inactive. Further, the Potency entry in assay [2] and in assay [3] was “inactive” each time.
For `CCCCCSCCCCC`, in [1], the outcome was inactive. The Potency in assay [4] was 61.1 µM (active). The Potency result in assay [3] and in assay [5] was “inactive” in each case.
Regarding `N=c1nc(N2CCCCC2)cc(N)n1O`, in [1], the result was inactive. For the same molecule, the Potency entry in assay [3] and in assay [5] was “inactive” in each case.
Consider `COc1nc(N)nc2c1ncn2[C@@H]1O[C@H](CO)[C@@H](O)[C@@H]1O`, for which the outcome in assay [1] was inactive. Also, the Potency result in [2], in assay [3] and in assay [5] was “inactive” throughout.
On to `C[N+](C)(C)CC(O)CC(=O)[O-]` (stereo unspecified), for which the molecule was called inactive in assay [1]. In addition, the Potency entry in assay [2], in [4] and in [5] was “inactive” in each case.
`CC(=O)CC(C)C`: the Potency entry in assay [2], in assay [4], in assay [6], in assay [3], in assay [9] and in assay [5] was “inactive” each time. In addition, the Potency result in assay [10] is “inactive”. Also, the molecule was classed as inactive in assay [7] and in [8].
Regarding `COC(=O)C1=C(C)NC(C)=C(C(=O)OC)C1c1ccccc1[N+](=O)[O-]`, the molecule was called inactive in assay [1]. Further, in assay [3], the Potency entry was “inactive and 49 µM (active)”. Also, the Potency result in [5] was “inactive”.
Take `CCCCCCCCCCCCCC=O`: the viability change, negative = cytotoxic in assay [1] is -0.799% [at 7.04 µM] (inactive); in assay [5], -4.68% [at 8.47 µM] (inactive). The activity change, negative = cytotoxicity in [6] is -24.1% [at 8.55 µM] (inactive); in [3], 5.83% [at 7.04 µM] (inactive).
For `Nc1ccccc1S(=O)(=O)O`, the call in assay [1] was inactive. The Potency entry in assay [2], in assay [4], in [3] and in [5] was “inactive” throughout.
For the molecule `CC/C=C\CCOC(C)=O`, the Potency result in assay [2], in assay [4], in assay [6], in assay [3] and in assay [5] was “inactive” throughout.
Regarding `C[C@H]1C[C@@H](O)CC(C)(C)C1`, the Potency result in assay [2], in assay [4], in assay [6], in assay [3] and in assay [5] was “inactive” in each case.
In the case of `N=C(N)c1ccccc1`, the Potency result in [2], in [6] and in assay [3] was “inactive” each time.
Consider `CCCc1cc(C(N)=S)ccn1`, for which the Potency result in assay [2], in assay [4], in [3] and in [5] was “inactive” throughout.
On to `COC(=O)c1cc(C(=O)OC)cc(S(=O)(=O)O)c1`, for which the Potency entry in [2], in assay [4], in assay [6], in assay [3] and in assay [5] was “inactive” in each case.
As for `C/C=C(\C)C#N`, the Potency entry in [2], in assay [4] and in assay [3] was “inactive” throughout.
Take `NS(=O)(=O)c1cc2c(cc1Cl)NC(C1CC3C=CC1C3)NS2(=O)=O` (stereo unspecified): the Potency entry in assay [2], in [4], in assay [6], in assay [9] and in [10] was “inactive” each time. Besides, the molecule was classed as inactive in assay [7] and in [8].
As for `CCCC(=O)O[C@]1(C(=O)CO)CC[C@H]2[C@@H]3CCC4=CC(=O)CC[C@]4(C)[C@H]3[C@@H](O)C[C@@]21C`, the Potency result in assay [2], in assay [4], in assay [6] and in [5] was “inactive” each time.
Consider `C=COCC1CCC(CO)CC1` (stereo unspecified), for which the Potency result in [2], in assay [4], in assay [6], in assay [3] and in assay [5] was “inactive” in each case.
As to `CCCCCCOC(=O)CCCCC(=O)OCCCCCC`, the Potency entry in assay [2], in assay [3] and in assay [5] was “inactive” throughout.
In the case of `CCCCCCCCCCCCN(CCCCCCCCCCCC)CCCCCCCCCCCC`, the Potency result in [3] and in assay [5] was “inactive” in each case.
In the case of `CC(=O)Nc1c(I)cc(I)c(C(=O)O)c1I`, the Potency entry in [2], in assay [4], in [6] and in assay [5] was “inactive” each time.
Consider `C=CCS(=O)(=O)O`, for which the Potency entry in [2], in [4], in assay [6], in [3] and in [5] was “inactive” in each case.
`C1CN(CCOCCN2CCOCC2)CCO1`: the Potency entry in assay [4], in assay [6] and in assay [3] was “inactive” throughout.
In the case of `CCCCC(CC)COC(=O)c1ccccc1O` (stereo unspecified), the Potency result in assay [2], in assay [4] and in assay [3] was “inactive” throughout.
Regarding `O=C[C@H](O)[C@@H](O)[C@H](O)[C@H](O)CO`, the Potency result in assay [2], in [4], in assay [6], in [3] and in [5] was “inactive” throughout.
With `CCc1nccnc1CC`, the Potency result in [2], in [4] and in assay [3] was “inactive” throughout.
`C=C(C)CS(=O)(=O)O`: the Potency result in assay [4], in assay [6], in assay [3], in assay [9] and in [10] was “inactive” throughout.
As for `N[C@H]1CN(c2c(F)cc3c(=O)c(C(=O)O)cn(C4C[C@H]4F)c3c2Cl)CC12CC2` (stereo partly specified), the Potency entry in [2], in [4], in assay [6], in assay [3] and in assay [5] was “inactive” in each case.
As to `Cc1nc2c([nH]1)c(=O)n(C)c(=O)n2Cc1ccco1`, the Potency result in assay [2], in assay [4], in [6], in assay [3] and in [5] was “inactive” in each case.
As for `CCCCCCCCCCCC`, the Potency entry in assay [2], in assay [4], in assay [3] and in assay [5] was “inactive” in each case.
Take `CC(C)(O)C#CC(C)(C)O`: the Potency entry in assay [2], in [4], in assay [6], in assay [3] and in assay [5] was “inactive” each time.
Consider `O=c1cc(-c2ccccc2)oc2ccccc12`, for which the Potency is 21.7 µM (active) in [2]; 48.6 µM (active) and 43.1 µM (active) in assay [4]; 56.9 µM (active) in assay [6]. The Potency result in assay [3], in assay [9], in [5] and in assay [10] was “inactive” each time.
As for `COC(=O)c1c(Cl)c(Cl)c(C(=O)OC)c(Cl)c1Cl`, the Potency result in [2] is “inactive and 48.6 µM (active)”. The Potency result in [4], in [6], in assay [3] and in [5] was “inactive” each time.
In the case of `C[N+](C)(C)CCCCCC[N+](C)(C)C`, the Potency entry in assay [2], in [4], in assay [6], in assay [3] and in assay [5] was “inactive” in each case.
In the case of `CCOC(=O)C(=O)OCC`, the Potency entry in assay [2], in assay [3] and in [5] was “inactive” each time.
For the molecule `COc1ccc(CCN(C)CCCC(C#N)(c2cc(OC)c(OC)c(OC)c2)C(C)C)cc1OC` (stereo unspecified), the figures for the Potency in assay [2], in assay [4] and in assay [6] were 16.8 µM (active), 29.8 µM (active) and 29.8 µM (active), respectively. Besides, the Potency result in [3] and in assay [5] was “inactive” in each case.
Regarding `O=C(O)CNC(=O)c1ccc([N+](=O)[O-])cc1`, the Potency entry in [2], in [4], in assay [3] and in assay [5] was “inactive” throughout.
With `CCN(Cc1ccncc1)C(=O)C(CO)c1ccccc1` (stereo unspecified), the Potency result in assay [2], in assay [4], in assay [6], in [3] and in assay [5] was “inactive” in each case.
